Bioassay records: PubChem BioAssay, National Center for Advancing Translational Sciences (NCATS)
Sampled rows, rich in hits. Any-hit rate of the full collection: about 0.72%.
ERG Ets-DNA blk: qHTS for Small Molecule Inhibitors of the ERG Ets/DNA interaction. Transcriptional regulator ERG (Homo sapiens), P11308. fluorescence polarization, His-ERG Ets domain / labelled DNA. Potency, µM (highest dose often 76.9 µM), hits mostly inhibitors. hit rate 0.028% among 370,000. AID 624246, 2012; active = well fitted inhibition curve with a large enough effect in the polarisation, with a control signal flat; inconclusive = small, poorly fitted or top-dose-only effect, or effect the other way, or a change in a side signal; inactive = no such curve, though single readings can be large or run the other way; the % refers to the polarisation;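 note: polarization taken with two DNA probes labelled with fluorescein and Texas red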
Target sequence (P11308 whole entry, looked up, the tested form may be a part): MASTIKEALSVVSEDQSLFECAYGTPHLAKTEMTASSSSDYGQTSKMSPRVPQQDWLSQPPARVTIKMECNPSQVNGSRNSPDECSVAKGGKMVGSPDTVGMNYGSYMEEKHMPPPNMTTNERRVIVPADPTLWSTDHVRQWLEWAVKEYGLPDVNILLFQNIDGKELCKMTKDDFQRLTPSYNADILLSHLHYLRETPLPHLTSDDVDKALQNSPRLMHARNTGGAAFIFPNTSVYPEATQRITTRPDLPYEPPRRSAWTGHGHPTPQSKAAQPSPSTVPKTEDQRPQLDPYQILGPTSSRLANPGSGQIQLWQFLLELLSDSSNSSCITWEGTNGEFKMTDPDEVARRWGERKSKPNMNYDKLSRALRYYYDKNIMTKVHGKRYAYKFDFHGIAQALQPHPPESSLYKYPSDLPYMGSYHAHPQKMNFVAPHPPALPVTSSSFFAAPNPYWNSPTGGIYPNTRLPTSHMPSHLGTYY
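His-tagged ERG Ets domain (1 uM in the protein solution; 300mM KCl, 50mM Tris-HCl, 1mM EDTA, 1mM DTT, pH 7.5) received compound, then a probe mix of 5 nM fluorescein-DNA and 100nM Texas-615-DNA. Fluorescence polarization was read for both dyes.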
RXFP1 antag: qHTS Assay for Antagonists of the Relaxin Receptor RXFP1; Relaxin receptor 1 (Homo sapiens), Q9HBX9; HEK293-RXFP1, relaxin-stimulated cAMP HTRF, 30 min; active compounds read low; activity change, negative = inhibition, % at 57.5 µM; hit rate 0.59% among 350,000; AID 1259400, 2018;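 active = activity change of -60% or lower, but not beyond a set lower limit; inconclusive = change between -60% and -40%, or beyond the set limit; inactive = change above -40%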
RXFP1 ag: qHTS Assay for Agonists of the Relaxin Receptor RXFP1; HEK293T-RXFP1 cAMP TR-FRET, 30 min; response scale: percent of porcine relaxin response, buffer zero; AID 2676, 2010; hit rate 0.3% among 370,000; Potency, µM (highest dose often 57.5 µM), usual class: activators; note: nearly all actives have a fitted effect of over 60% in size
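cAMP rise read by TR-FRET after 30 min, 37C compound exposure (up to 58 uM) in RXFP1-transfected HEK293 cells with Ro 20174 present. EC50 from Hill-equation fits, with 29 nM porcine relaxin as 100% and buffer as basal.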
miR-21 act: qHTS Assay for Modulators of miRNAs and/orActivators of miR-21 | HeLa miR-21 FLuc reporter, luciferase, 48 h | Potency, µM (highest dose often 38.3 µM), most hits filed as activators | 340,000 tested, under 10 active | AID 2288, 2010;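 note: miR-21 action dims this reporter so a rising signal means less miR-21 action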
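HeLa miR-21-FLuc reporter line, endogenous miR-21; 2000 cells/well in DMEM/10% FBS; compound titration up to ~40uM final, 48 h, 37 degree Celsius; luciferase detection reagent, 15 min lysis, CCD luminescence.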
ASM inhibitor: Inhibitors of Secretory Acid Sphingomyelinase (S-ASM): qHTS; Sphingomyelin phosphodiesterase (Homo sapiens), P17405; placental ASM, HMU-PC fluorogenic substrate, 60 min; Potency, µM (series often up to 57.5 µM), usual class: inhibitors; hit rate 0.006% among 340,000
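Human placenta-derived ASM preincubated with compound 10 min at room temperature, then reacted with 9 uM (final) fluorogenic HMU-PC substrate for 60 min at 37 C. Stop solution raises pH to 10; fluorescence read at Ex 386/Em 447 nm.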
Mito fusion yeast: qHTS Assay for Small Molecule Inhibitors of Mitochondrial Division or Activators of Mitochondrial Fusion; S. cerevisiae fusion-defective mutant growth rescue, CellTiterGlo 48 h; Potency, µM (top dose mostly 46.1 µM), most hits filed as activators; hit rate 0.23% among 320,000; note: nearly all actives have a fitted effect of over 45% in size
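Luminescent cell viability in 1536-well qHTS format served as the measure of rescued growth in ts fusion-mutant S. cerevisiae cultured on non-fermentable YPEG for 48 hours at 37C.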
Each line names hits and unclear results; the compound was inactive in the other large screens; ! = not active in a repeat. Unless noted, calls come from the whole dose curve; as a rule, active = well fitted curve in the direction sought with a large enough effect; inconclusive = small, poorly fitted or top-dose-only effect, or another doubt; inactive = no such curve, though single readings can be large; an effect the other way counts as inactive or inconclusive.

Cc1ccccc1N1C(=O)c2ccccc2N2C(=O)c3ccccc3C12 (stereo unspecified)	Mito fusion yeast 14.1µM
O=C1C=C(c2ccc3ncccc3c2)C[C@@H](c2ccc3c(c2)OCO3)C1	none (no result: RXFP1 antag, miR-21 act)
CCCC(=O)N(C1CC(C)C(C#N)(C#N)C1(C#N)C#N)N(C)C (stereo unspecified)	RXFP1 antag -85.2, miR-21 act inconclusive
CC1=C(C)C(=O)C(CCCCC#CCCCC#CCO)=C(C)C1=O	Mito fusion yeast 18µM!
Cc1ccc(S(=O)(=O)N(CC(=O)Nc2ccccc2C(=O)O)c2ccc(Cl)cc2)cc1	RXFP1 antag -76
CCOC(=O)c1c(-c2ccccc2)csc1NC(=O)CCN1CCOCC1	Mito fusion yeast 11.2µM
OCCCNc1nc(-c2ccc(Cl)cc2)nc2ccccc12	none
O=C(O)CC1Cc2ccccc2C1C(=O)O (stereo unspecified)	none (no result: ERG Ets-DNA blk, RXFP1 ag, miR-21 act, Mito fusion yeast)
COc1ccc2[nH]c3c(=O)n(CCCCC(=O)NCCN4CCCC4)c(=S)[nH]c3c2c1	RXFP1 antag inconclusive
Cc1cc(S(=O)(=O)Nc2ccc3ccccc3c2)c(C)s1	Mito fusion yeast 18µM
CCCCCCOc1ccc(/C=C/C(=O)Nc2sc3c(c2C(=O)OC)CCC3)cc1OC	none (no result: ASM inhibitor, Mito fusion yeast)
C/C=N\NC(=O)CNC(=O)CNC(=O)c1ccccc1	ERG Ets-DNA blk 35.5µM
O=C(O)C1c2ccccc2C(=O)N(Cc2ccc(F)cc2)C1c1ccncc1 (stereo unspecified)	none
Cc1cc(C)c(NC(=O)c2sc3nc4c(cc3c2N)C(=O)CC(C)(C)C4)c(C)c1	Mito fusion yeast 12.6µM
Cn1cccc1/C=N/n1c(-c2ccc(C(C)(C)C)cc2)n[nH]c1=S	RXFP1 antag -64.3
CC(=O)N(C1CC(C)C(C#N)(C#N)C1(C#N)C#N)N(C)C (stereo unspecified)	miR-21 act inconclusive
Cc1ccc(C(OCC(O)CN2CCCCC2)c2ccccc2)cc1 (stereo unspecified)	none
CCN=c1scc(-c2cccs2)n1/N=C/c1cc(OC)ccc1O	none
COc1ccc(S(=O)(=O)NCCc2sc(-c3cccc(C)c3)nc2C)cc1	none (no result: RXFP1 antag, ASM inhibitor, Mito fusion yeast)
Cc1nn(CCCC(=O)NCc2ccccc2)c(=O)c2nccn12	RXFP1 ag 28µM
O=[N+]([O-])c1cccc(S(=O)(=O)NCCNS(=O)(=O)c2cccc([N+](=O)[O-])c2)c1	none (no result: ERG Ets-DNA blk, RXFP1 ag, miR-21 act, ASM inhibitor, Mito fusion yeast)
CCOC(=O)c1c(-c2ccc(C)cc2)csc1NC(=O)CCN1CCOCC1	Mito fusion yeast 12.6µM
COc1ccc(NC(=O)CSc2ccc3nnc(-c4ccccn4)n3n2)cc1OC	none
Cc1ccc(C)c(S(=O)(=O)c2nnn3c2nc(Nc2ccc(C)c(C)c2)c2ccccc23)c1	none (no result: ASM inhibitor, Mito fusion yeast)
COc1cc(C2C(C(C)=O)=C(O)C(=O)N2CCN2CCOCC2)ccc1O (stereo unspecified)	none
O=C(COc1cccc(C(F)(F)F)c1)NCC(c1ccco1)N1CCCCC1 (stereo unspecified)	RXFP1 antag -61.0 (no result: miR-21 act)
Cc1ccccc1N/N=C/c1sc(=O)n(Cc2cccc(C(=O)O)c2)c1Cl	RXFP1 antag -73
N#CC1(c2ccc(F)cc2)CCC(=O)CC1	none (no result: ERG Ets-DNA blk, RXFP1 ag, miR-21 act, ASM inhibitor, Mito fusion yeast)
CC1C/C(=C/c2ccccn2)C(=O)/C(=C/c2ccccn2)C1 (stereo unspecified)	RXFP1 antag -75, miR-21 act inconclusive
COC(=O)[C@@]12CCCCN1[C@H](c1ccc(-c3ccccc3)cc1)[C@H]1C(=O)N(C)C(=O)[C@H]12	ASM inhibitor inconclusive, Mito fusion yeast inconclusive (no result: RXFP1 antag, miR-21 act)
Cc1cccc(NC(=O)Cn2cc(C(=O)C3CC3)c3ccccc32)c1	none
Cn1c(NCc2cccc(Cl)c2)nc2ccccc21	none (no result: ASM inhibitor, Mito fusion yeast)
COc1cc(C(=O)OC(COCCC(C)C)CN2CCOCC2)cc(OC)c1OC (stereo unspecified)	none (no result: ERG Ets-DNA blk, RXFP1 ag, miR-21 act, ASM inhibitor, Mito fusion yeast)
CCC(=O)N1c2ccccc2CC1C(=O)NCCc1ccc(OC)c(OC)c1 (stereo unspecified)	none (no result: ASM inhibitor, Mito fusion yeast)
CC(C)OC(=O)C(C(=O)C(F)(F)F)c1cc(NS(=O)(=O)c2ccc3ccccc3c2)c2ccccc2c1O (stereo unspecified)	RXFP1 antag -85
